FMDV antiviral = antivirals against foot and mouth disease virus; FMDV antiviral cell-based qHTS; Potency, µM (doses to about 57.9 µM), inactives show top-dose activity change, negative = inhibition, usual class: inhibitors; AID 1159524; 1.2% of 410,000 active; calls by dose curve; tested in HEK293T cells; further: read-out not given here; nearly all actives have a fitted effect of over 45% in size
LASV entry inh = blocks Lassa virus binding to or entry into cells | Lassa virus pseudotype entry inhibition, cell reporter | Potency, µM (highest dose often 37.9 µM), for the others: at the highest dose activity change, negative = inhibition, actives largely listed as inhibitors | AID 540256 | 1.2% of 300,000 active; calls by dose curve; tested in HEK293 cells; further: nearly all actives have a fitted effect of over 50% in size
HCV inhibitor = inhibitors of hepatitis C virus infection | Huh7.5.1 HCVcc-Cre infection, luciferase reporter, 44 h | Potency, µM (titrated, usually from 41.8 µM), for inactives: at the top dose activity change, negative = inhibition, actives largely listed as inhibitors | AID 651820 | 3.4% of 340,000 active; active means well fitted inhibition curve with a large enough effect; inconclusive means small, poorly fitted or top-dose-only effect, or another doubt; inactive means no such curve, though single readings can be large or run the other way
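HCVcc-Cre virus at an moi near 0.5 was added right after compound to cells cultured 4 h from seeding (1,000 cells/well). Luciferase activity was determined 44 h later, 15 min after substrate addition at RT.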
VACV Venus inh = inhibitors of vaccinia virus (Venus reporter) | Potency, µM (doses to about 36.5 µM), inactives show at the top dose activity change, negative = inhibition, hits mostly inhibitors | Vaccinia virus Venus reporter expression, fluorescence | 0.46% of 330,000 active | AID 720580; calls by dose curve; tested in A549 cells; further: nearly all actives have a fitted effect of over 30% in size
Marburg entry inh = inhibitors of Marburg virus binding or cell entry | Potency, µM (top dose mostly 37.8 µM), for the others: at the highest dose activity change, negative = inhibition, most hits filed as inhibitors | AID 540276 | Marburg virus pseudotyped entry inhibition, cell reporter | 1.8% of 300,000 active; calls by dose curve; tested in HEK293 cells
Vaccinia mCherry = vaccinia inhibition (mCherry reporter); Vaccinia virus mCherry reporter infection, fluorescence; Potency, µM (series often up to 36.5 µM), for the others: at the top dose activity change, negative = inhibition, actives largely listed as inhibitors; 0.63% of 310,000 active; calls by dose curve; tested in A549 cells; further: nearly all actives have a fitted effect of over 35% in size
* hit, by the source's call; i = inactive; ? = inconclusive; · = no result given; ! = not active in a repeat; [ ] = another dose, or the depositor's remark. Sampled rows, rich in hits. Any-hit rate of the full collection: about 5.3%. On the % scale 0 is the no-effect control and ±100 the full control effect; potency means the concentration at half of the fitted maximal effect.

SMILES	FMDV antiviral	LASV entry inh	HCV inhibitor	VACV Venus inh	Marburg entry inh	Vaccinia mCherry
Cc1ccc(S(=O)(=O)Nc2ccc3nc(N)sc3c2)cc1	41%	-8%	13µM*	·	-26%	·
Oc1ccc(C[C@H]2NCCc3cc(O)c(O)cc32)cc1O	3%	?	22%	-11%	2.8µM*	-12%
CCCNC(=O)CNC(=O)c1ccccc1OCC(=O)Nc1ccc(Br)cc1	·	·	·	-14%	·	-11%
O=[N+]([O-])c1ccc(Sc2nccn2Cc2ccccc2)c([N+](=O)[O-])c1	28µM*	5%	?	-19%	?	-3%
Cc1ccnc(NC(=O)c2ccc(Cl)c(S(=O)(=O)N3CCCC3)c2)c1	1%	16%	?	-1%	-12%[46.1 µM]	-2%
Cc1ncc(CN2CCCC(C(=O)Nc3ccc(-c4cccc(F)c4)cc3)C2)n1C (centres undefined)	?	?	3.5µM*	-23%	?	?
O=C(O)/C=C\C(=O)Nc1ccccc1C#Cc1ccc(Br)cc1	14%	-1%	4.5µM*	·	-1%	·
CC(C(=O)Nc1nc(-c2ccc(F)cc2)cs1)N1C(=O)C2CC=CCC2C1=O (centres undefined)	28µM*	-24%	-8%	-16%	-20%	i
N/C(=N\OC(=O)/C=C/c1ccccc1Cl)c1ccccn1	-23%	-23%	4%	·	9.2µM*	·
Cc1ccc2c3c(cccc13)-c1ccccc1C2=O	71%	?	5.6µM*	-9%	-2%	-24%
COc1cccc(CNc2nc3cc(-c4ccc(OC)c(OC)c4)sc3c(=O)n2C)c1	?	·	·	-30%	·	-8%
CCOc1ccc(/C=N/n2c(SC)nnc(C(C)(C)C)c2=O)cc1	-4%	10µM*	5%	17%	-3%	·
C[C@H](Cc1ccc(O)c(O)c1)[C@@H](C)Cc1ccc(O)c(O)c1	-27%	?	·	-22%	14µM*	-17%
COCCN1C[C@@H](CO)O[C@@H](n2cnc3c(N4CCN(c5ccccc5)CC4)ncnc32)C1	-25%	·	·	0%	·	i
COc1cc(C(=O)NCCCN(C)C)ccc1OCC(=O)Nc1cccc(C(F)(F)F)c1	-15%	?	?	-21%	?	i
COc1ccc(C2C(C#N)=C(N)Oc3cc(N)ccc32)cc1 (centres undefined)	9%	·	-3%	·	·	·
CSc1ncc(C(=O)N2CCN(c3ccc(Cl)cc3)CC2)c(C)n1	?	6%[46.1 µM]	·	-16%	·	-9%
CCCCOC(=O)CSc1nnc(-c2ccc(C)cc2)o1	?	23%[46.1 µM]	·	-3%	·	-6%
Cc1cc(N/N=C/c2cccc(F)c2)nc(NCc2ccccc2)n1	6%	?	-23%	?	16µM*	?
Cn1cccc/c1=N\c1cccc[n+]1C	-21%	·	3.5µM*	·	·	·
Cc1cc(C)c2c(CC(=O)Nc3ccc(S(=O)(=O)N4CCCC(C)C4)cc3)coc2c1 (centres undefined)	-17%	-7%[46.1 µM]	·	-11%	?	-13%
CCOc1ccc(N(C)S(=O)(=O)c2ccc(C)c(C(=O)N3CCN(Cc4ccc5c(c4)OCO5)CC3)c2)cc1	22µM*	?	?	?	-1%	-23%
CC(C)=CCN1C(=O)[C@@]2(CC(C)=C[C@@H](COCc3ccccc3)O2)c2ccccc21	·	?	·	·	3%[14.2 µM]	·
Cc1cn([C@H]2C[C@H](O)[C@@H](CNC(=O)[C@H](N)Cc3cn(COCc4ccccc4)cn3)O2)c(=O)[nH]c1=O	-23%	·	·	-7%	·	i
CCc1ccc2c(CN3CCN(S(=O)(=O)c4cccs4)CC3)cc(=O)oc2c1	?	2.5µM*	?	?	?	-26%
SMILES	FMDV antiviral	LASV entry inh	HCV inhibitor	VACV Venus inh	Marburg entry inh	Vaccinia mCherry
Cc1[nH]c2ccccc2c1/C=N/Nc1nc(Nc2ccc(F)cc2)nc(N2CCOCC2)n1	-17%	8%	8.9µM*!	-18%	?	-20%
CN1CCN(C(=O)C(=O)Nc2c3c(nn2-c2ccc(Cl)cc2)CSC3)CC1	1%	2%[46.1 µM]	·	-1%	·	1%
O=C(c1cc(COc2ccc(-n3cncn3)cc2)on1)N1CCCC1	-11%	·	-17%	·	·	·
Cc1ccc2c(c1)c1c(n2C)-c2[nH]ncc2CC1	33%	?	10µM*	·	27%	·
CN(CC(=O)Nc1ccccc1Br)CC(=O)Nc1ccccc1-c1ccccc1	-28%	·	?	·	·	·
CC(=O)Nc1nc2[nH]ccc2c(=O)[nH]1	0%	·	·	1%	·	i
COC(=O)[C@@H]1CC[C@H](C)[C@@H](c2ccc(C)cc2)N1C(=O)c1ccc(C=NOC[C@@H](O)COCc2ccco2)cc1	·	15%[14.3 µM]	·	·	?	·
O=S1(=O)C=C(Sc2nnc(-c3ccccc3)o2)c2ccccc21	10µM*	21µM*	10µM*	·	5.8µM*	·
CNCCC=C1c2ccccc2C=Cc2ccccc21	-17%	·	?	-22%	·	-1%
CC(C)(C)c1ccc(C(=O)NC2CCS(=O)(=O)C2)cc1 (centres undefined)	28%	2%	1%	-13%	14%[46.1 µM]	-13%
CCCOC(=O)c1ccc(Oc2cn[nH]c2-c2ccc(O)cc2O)cc1	?	·	8.9µM*	·	·	·
CCOc1ccccc1NC(=O)C1CCCN(c2c(CC)c(C)nc3ncnn23)C1 (centres undefined)	?	?	13µM*	-13%	?	-9%
Cc1ccc(N2CCN(C(=O)c3cc(-c4ccc(F)cc4)[nH]c3C)CC2C)cc1 (centres undefined)	-24%	?	11µM*	?	?	10µM*
Cc1cc(C)n(-c2cc(N3CCN(C(=O)c4cccc(Br)c4)CC3)ccc2[N+](=O)[O-])n1	14µM*	-17%	?	?	?	-16%
CCOC(=O)c1cc2c(=O)n3ccccc3nc2n(Cc2ccco2)c1=NC(=O)c1cccnc1	-2%	?	2%	-11%	7.3µM*	-14%
Fc1ccc(NC(=S)NNc2ncc(C(F)(F)F)cc2Cl)c(F)c1	-41%	?	22µM*	-43%	?	-47%
C[C@]12c3[nH]c4ccc(Cl)cc4c3CCN1C(=O)[C@@H](CC(=O)NCc1ccco1)C[C@@H]2C(=O)N1CCCCC1	-28%	·	?	?	-1%	?
CC[C@@H](C)[C@H]1O[C@]2(CC[C@@H]1C)C[C@@H]1C[C@@H](C/C=C(\C)[C@@H](O[C@H]3C[C@H](OC)[C@@H](O[C@H]4C[C@H](OC)[C@@H](O)[C@H](C)O4)[C@H](C)O3)[C@@H](C)/C=C/C=C3\CO[C@@H]4[C@H](O)C(C)=C[C@@H](C(=O)O1)[C@]34O)O2	·	?	·	·	6.3µM*	·
Cc1ccc(Cl)cc1NC(=O)CN1CCN(S(=O)(=O)N2CCC(C)CC2)CC1	-4%	18%	?	-1%	2%	i
O=C(Cc1ccccc1)Nc1cccc(-c2cn3cccnc3n2)c1	50%	?	·	-4%	·	-16%
CCOC(=O)N1CCC(N(CCN(C)C)C(=S)Nc2ccc(Oc3ccccc3)cc2)CC1	-18%	?	11µM*	-18%	?	-10%
COC(=O)C1=C(C)N=C2S[C@@H](C)C(=O)N2[C@H]1c1cccs1	·	·	·	·	6%	·

Bioassay records: PubChem BioAssay, National Center for Advancing Translational Sciences (NCATS)
